# PubChem BioAssay (EPA / NIEHS)
# Inconclusive results are not listed. More than one record can exist for a structure, and the calls need not agree. Active and inactive are the calls of the source. Rule for the calls, unless noted: active = hit-call score of the fitted dose curve at least 0.9, where 1 is the maximum; inactive = score below 0.9.
# Tests used:
# [1] = CCTE_Shafer_MEA_dev_firing_rate_mean: CCTE's Neural Network Formation Assay for Mean Firing Rate, Shafer Lab (AID 2284031)
# Outline: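 Primary rat cortical neurons on 48-well MEA plates, exposed from plating day 0 with dosing renewed on DIV 5 and 9. Mean well firing rate over active electrodes, recorded days 5, 7, 9, 12, summarised as trapezoidal AUC.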
# [2] = CCTE_Shafer_MEA_dev_per_burst_spike_percent: CCTE's Neural Network Formation Assay for Percent of Spikes in a Burst, Shafer Lab (AID 2284032);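 for AC50: fitted as a decrease in burst spike percentage below DMSO baseline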
# Outline: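 Rat primary cortical neurons on 16-electrode MEA wells, dosed from plating day 0 for 12 days with renewal on DIV 5 and 9; spikes-in-bursts percentage averaged over bursting electrodes, collapsed as AUC across days 5, 7, 9, 12; loss direction versus DMSO.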
# [3] = CCTE_Shafer_MEA_dev_burst_rate: CCTE's Neural Network Formation Assay for Burst Rate, Shafer Lab (AID 2284042)
# Outline: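 Rat primary cortical cultures on PEI/laminin MEA; compound from plating, re-dosed at DIV 5, 9 media change. Single-electrode bursts/recording length, well mean of active electrodes; AUC over DIV 5–12 recordings; loss-of-signal vs DMSO.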
# [4] = CCTE_Shafer_MEA_dev_per_burst_interspike_interval: CCTE's Neural Network Formation Assay for Burst Interspike Interval, Shafer Lab (AID 2284044);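 note: mean spike spacing inside bursts as AUC over recordings on days 5 7 9 12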
# Outline: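 Rat cortical primary cultures, 16 electrodes/well; compound from plating, renewed with full media change DIV 5 and 9. Spikes via adaptive detector; per-burst ISI well-mean over active bursting electrodes; AUC of DIV 5/7/9/12 recordings; loss-direction fit vs DMSO.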
# [5] = target: Estrogen receptor (Homo sapiens) (UniProt P03372); experiment: CCTE_Deisenroth_AIME_384WELL_LUC_Active: CCTE's 384-well Estrogen Receptor Transactivation Assay with AIME metabolic competence (ERTA luciferase; metabolism positive), Deisenroth Lab (AID 2284030; active = hit-call score of the fitted dose curve at least 0.9, where 1 is the maximum)
# Estrogen receptor (Homo sapiens), sequence (P03372 whole entry, looked up): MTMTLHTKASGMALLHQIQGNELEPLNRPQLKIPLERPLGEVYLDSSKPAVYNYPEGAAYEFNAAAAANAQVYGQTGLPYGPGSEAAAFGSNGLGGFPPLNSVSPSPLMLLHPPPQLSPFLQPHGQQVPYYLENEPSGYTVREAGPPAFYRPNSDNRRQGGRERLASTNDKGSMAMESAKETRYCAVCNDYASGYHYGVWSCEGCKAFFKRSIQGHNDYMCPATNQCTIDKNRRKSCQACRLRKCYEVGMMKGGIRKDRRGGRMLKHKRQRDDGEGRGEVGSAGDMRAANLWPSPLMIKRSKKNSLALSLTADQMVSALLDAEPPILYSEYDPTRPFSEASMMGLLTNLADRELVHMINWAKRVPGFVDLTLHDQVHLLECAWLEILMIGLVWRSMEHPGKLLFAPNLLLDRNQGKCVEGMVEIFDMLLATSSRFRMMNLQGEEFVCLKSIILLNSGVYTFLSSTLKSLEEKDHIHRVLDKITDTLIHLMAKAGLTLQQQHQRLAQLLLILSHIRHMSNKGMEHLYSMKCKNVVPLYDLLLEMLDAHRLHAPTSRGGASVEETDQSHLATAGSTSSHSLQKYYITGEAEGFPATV
# Outline: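 Test chemicals (10-point series, 0.002 - 200 uM) were preincubated 2 hours with alginate-immobilized phenobarbital/beta-naphthoflavone-induced male Sprague Dawley rat liver S9; conditioned medium then went onto VM7Luc4E2 breast cells for 24 hour. Luciferase gain-of-signal fitted relative to 17beta-estradiol.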
# [6] = target: Estrogen receptor (Homo sapiens) (UniProt P03372); experiment: CCTE_Deisenroth_AIME_384WELL_LUC_Inactive: CCTE's 384-well Estrogen Receptor Transactivation Assay without AIME metabolic competence (ERTA luciferase; metabolism negative), Deisenroth Lab (AID 2284038; active = hit-call score of the fitted dose curve at least 0.9, where 1 is the maximum;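 note: hits raise estrogen receptor luciferase signal so potencies reflect agonists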)
# Outline: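 Metabolism-negative mode: chemicals (10-point, 0.002–200 uM) held 2 h with alginate-water microspheres, then conditioned medium applied to VM7Luc4E2 cells for 24 h. Luciferase induction referenced to 17beta-estradiol.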
# [7] = CCTE_Deisenroth_AIME_384WELL_CTox_Inactive: Cytotoxicity Assessment (CTOX) in CCTE's 384-well Estrogen Receptor Transactivation Assay without AIME metabolic competence (metabolism negative), Deisenroth Lab (AID 2284039; active = hit-call score of the fitted dose curve at least 0.9, where 1 is the maximum;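 note: cell viability via live-cell protease substrate cleaved to fluorescent probe; cells exposed 24 h to medium preincubated 2 h with alginate-water beads without S9; loss of fluorescence signal means loss of viability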)
# Outline: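 VM7Luc4E2 human breast cells received conditioned medium from a 2 h incubation of chemical with alginate-water microspheres (no S9), then were exposed 24 h. Viability was read as protease-substrate cleavage to a fluorescent probe; loss of signal was fitted bidirectionally over 0.002–200 uM.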
# [8] = target: Estrogen receptor (Homo sapiens) (UniProt P03372); experiment: CCTE_Deisenroth_AIME_384WELL_LUC_Shift: CCTE's 384-well Estrogen Receptor Transactivation Assay with AIME metabolic competence data shift (ERTA luciferase; difference in metabolism positive and negative), Deisenroth Lab (AID 2284041);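 note: shift is response with S9 minus without S9 so positive means metabolism raised ER signal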
# Outline: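 Here, parent compounds undergo 2 h phase I metabolism by PB/BNF-induced rat S9 before 24 h transactivation in VM7Luc4E2 cells; the curve models S9-positive minus S9-negative response over a 10-point series.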
smiles,measurement,setting,value
CCOP(=S)(OCC)SCSCC,outcome,[1],inactive
same,AC50,[2],74.7 µM (active)
same,outcome,[2],inactive
same,outcome,[3],inactive
same,outcome,[4],inactive
CCCN(CCC)c1c([N+](=O)[O-])cc(C(C)C)cc1[N+](=O)[O-],AC50,[5],13.3 µM (active)
same,outcome,[6],inactive
same,outcome,[7],inactive
same,outcome,[8],inactive
Cc1cccc(N)c1,outcome,[5],inactive
same,outcome,[6],inactive
same,outcome,[7],inactive
same,outcome,[8],inactive
OCC(F)(F)OC(F)(F)C(F)(F)OC(F)(F)C(F)(F)OC(F)(F)CO,outcome,[1],inactive
same,outcome,[2],inactive
same,outcome,[3],inactive
same,outcome,[4],inactive
